Reference: PubChem BioAssay AID463173 (ICCB-Longwood Screening Facility, Harvard Medical School, 2010)
In all, about 52,000 compounds went through this assay and about 4,300 (8.3%) were called active. No stated cut-off is given here; in the data, active means survival mostly below about 52% (no sharp cut-off); inactive means mostly above about 56%. Shown is part of a subset that was picked to be rich in actives.

The compounds below were run on DeltatarO mutant (assay: S. aureus survival, RN4220 and DeltatarO strains – OD600, teichoic acid synthesis inhibitors, primary screen (AID 463173)). Settings: S. aureus RN4220 wild type/DeltatarO growth, OD600, 18 h, active compounds read low, screened at 18.75 µg/mL (by protocol).
For COc1cccc(CNC(=O)CSC2=Nc3ccccc3N=C(c3ccc(F)cc3)C2)c1, the survival was 117% (inactive).
O=c1c2c(nc3n1CCCS3)-c1ccccc1CC21CCCC1 was tested, and the survival was 73% (inactive).
With CCc1ccc(S(=O)(=O)c2cn(Cc3ccccc3F)c3cc(OC)c(OC)cc3c2=O)cc1 the survival was 70% (inactive).
For CCC(=O)N1c2ccccc2CC1C(=O)NCCN1CCN(c2cccc(Cl)c2)CC1 (stereo unspecified), the survival was 87% (inactive).
With Cc1cc(C(=O)NCc2ccc(C(=O)O)o2)c(C)o1 the survival was 58% (active).
For COc1ccc(C(=O)c2cn(Cc3ccc(F)cc3)c3ccc(C)cc3c2=O)cc1, the survival was 24% (active).
With COc1nnc(-c2ccc(N3CCCCC3)c(NC(=O)c3ccc(C)cc3)c2)c2ccccc12 the survival was 26% (active).
COc1ccc(CNC(=O)CCC2N=C3c4ccccc4N=C(SCc4cccc(F)c4)N3C2=O)cc1 (stereo unspecified) was tested, and the survival was 117% (inactive).
O=C(Cn1ccn(-c2ccc(F)c(F)c2)c(=O)c1=O)NCc1ccccc1 was tested, and the survival was 62% (inactive).
COc1ccc(NCc2cccn2-c2nnc(N3CCC(C)CC3)s2)c(OC)c1 was tested, and the survival was 73% (inactive).
In the case of O=C(Nc1c(C(=O)Nc2ccccc2F)oc2ccccc12)c1cc2ccccc2o1, the survival is reported as 37% (active).
For CCOC(=O)c1c(C)oc2c1c(O)c(N=O)c1ccccc12, the survival was 18% (active).
With CC(C)NC(=O)CN1CCN(c2ccc(F)cc2)CC1 the survival was 87% (inactive).
Cc1ccccc1-c1nnc(SCC(=O)N(C)c2ccccc2)o1 was tested, and the survival was 79% (inactive).
COc1ccc(CNC(=O)c2ccc(Cn3c(=O)c4cccn4c4cccnc43)cc2)c(OC)c1 was tested, and the survival was 58% (active).
In the case of Cc1ccc2scc(N3CCc4ccccc4C3)c(=O)c2c1, the survival is reported as 73% (inactive).
With CC(C)c1ccc(OC(=O)c2cc(-c3ccc(Cl)cc3)on2)cc1 the survival was 98% (inactive).
For CCCCc1nn2c(=O)cc(COC(=O)c3cccc(Cl)c3)nc2s1, the survival was 67% (inactive).
For O=C(c1ccc(F)cc1)N1CCC(c2nc3ccccc3s2)CC1, the survival was 76% (inactive).
With O=c1nc2sc3ccccc3n2c(=O)n1-c1ccc(Cl)c(Cl)c1 the survival was 22% (active).
For Cc1ccccc1NC(=O)c1ccc(NC(=O)N2CCSc3ncccc32)cc1, the survival was -2% (active).
With COC(=O)CC1Oc2ccccc2-n2cc(-c3ccc(C)cc3)nc21 (stereo unspecified) the survival was 64% (inactive).
In the case of CCOC(=O)c1ccccc1NC(=O)c1sc2ncn(CC)c(=O)c2c1C, the survival is reported as 68% (inactive).
With C=CCn1c(SCC(=O)c2cccs2)nc2sc(C)cc2c1=O the survival was 93% (inactive).
For CCn1c(CN2CCCCC2)nc2cc(NC(=O)c3cc(OC)c(OC)c(OC)c3)ccc21, the survival was 87% (inactive).
Cc1ccc2ccc(C(Nc3ccccn3)c3ccccc3)c(O)c2n1 (stereo unspecified) was tested, and the survival was 39% (active).
CCOc1ccc(CCNC(=O)c2cn(C)c3ccc(S(=O)(=O)N4CCCCC4)cc3c2=O)cc1OCC was tested, and the survival was 101% (inactive).
With O=C(NC1CCN(CC(=O)N2CCOCC2)CC1)C1CCCCC1 the survival was 95% (inactive).
In the case of CCOc1ccc(C2c3[nH]c4ccccc4c3CCN2C(=O)CCc2ccccc2)cc1 (stereo unspecified), the survival is reported as 116% (inactive).
COc1cccc(Nc2cc(C)nc3ccccc23)c1 was tested, and the survival was 109% (inactive).
CCc1ccc(CNC(=O)c2ccc(Cn3c(=O)c4cccn4c4cccnc43)cc2)cc1 was tested, and the survival was 67% (inactive).
Cc1ccc(Cn2nnc3sc4c(c3c2=O)CCC(C)C4)cc1 (stereo unspecified) was tested, and the survival was 54% (active).
For CC(C)(C)c1ccc(-c2noc(CCC(=O)Nc3cccc(Cl)c3)n2)cc1, the survival was 87% (inactive).
With COc1cccc(-n2c(=O)c3sc4ccccc4c3n(CC(=O)NC3CCCCC3)c2=O)c1 the survival was 126% (inactive).
CS(=O)(=O)c1ccc2nc(NC(=O)CN3C(=O)c4ccccc4C3=O)sc2c1 was tested, and the survival was 85% (inactive).
With CC(C)(C)OC(=O)N1CCC(c2c(C(=O)NCCN3CCc4ccccc4C3)cnn2-c2ccc(F)cc2F)CC1 the survival was 70% (inactive).
Cc1ccc(S(=O)(=O)N2CCc3cc(C(=O)Nc4ccc(C(F)(F)F)cc4)ccc32)cc1 was tested, and the survival was 63% (inactive).
O=C(CSc1nc2ccccc2nc1Cc1ccc(Cl)cc1)NCCc1ccccc1 was tested, and the survival was 69% (inactive).
COCCCn1c(SCC(=O)NCc2ccccc2)nc2c(sc3ccccc32)c1=O was tested, and the survival was 82% (inactive).
With Cc1cccn2c(=O)c3cc(C#N)c(=O)n(-c4nnc(SCc5ccc(Cl)cc5)s4)c3nc12 the survival was 81% (inactive).
For Cc1ccc(NC(=O)CSc2nc3nccnc3c(=O)n2CCc2c[nH]c3ccccc23)c(C)c1, the survival was 45% (active).
In the case of O=C(/C=C\c1ccc2c(c1)OCO2)NC1CC(=O)N(c2cccc(F)c2)C1 (stereo unspecified), the survival is reported as 67% (inactive).
In the case of CCc1nn2c(=O)cc(COC(=O)c3ccccc3NC(=O)COc3ccccc3C)nc2s1, the survival is reported as 72% (inactive).
With Cc1sc2ncn(CC(=O)N3CCN(c4ccccc4)CC3)c(=O)c2c1S(=O)(=O)N1CCN(c2ncccn2)CC1 the survival was 126% (inactive).
For Cc1c(Cl)ccc2sc(N3CCN(C(=O)CS(=O)(=O)c4ccccc4)CC3)nc12, the survival was 106% (inactive).
For O=C(Nc1ccc(OC(F)(F)F)cc1)c1cc2c(=O)n3ccccc3nc2s1, the survival was 87% (inactive).
NC(=O)COc1cccc(-n2cnnn2)c1 was tested, and the survival was 63% (inactive).
With CC(=O)N1c2c(cc(Br)cc2S(=O)(=O)NCc2ccccc2Cl)CC1C (stereo unspecified) the survival was 46% (active).
For Cc1nccn1S(=O)(=O)c1ccc(Cl)cc1Cl, the survival was 67% (inactive).
COc1cc(NC(=O)c2cc3cc4ccc(OC)c(Cl)c4nc3s2)cc(OC)c1 was tested, and the survival was 98% (inactive).
Cc1ccc(CN(C(=O)COc2ccc([N+](=O)[O-])cc2)c2ccccn2)o1 was tested, and the survival was 62% (active).
Cc1ccc(NC(=O)Nc2csc3c2CCCC3)c(C)c1 was tested, and the survival was 63% (inactive).
For CCn1c(SC)nnc1C1CCCN(Cc2ccccc2)C1 (stereo unspecified), the survival was 100% (inactive).
With CCOc1ccccc1Nc1nc(-c2cccc(Cl)c2)c2c(n1)-c1ccccc1OC2 the survival was 61% (inactive).
With CCOc1ccc(C(=O)Nc2nnc(S(=O)(=O)Nc3ccccc3)s2)cc1 the survival was 34% (active).
COc1cccc(-c2cc(C(=O)NCCc3ccc(OC)c(OC)c3)no2)c1 was tested, and the survival was 173% (inactive).
In the case of CCc1ccc(N=C2NC(=O)CC(C(=O)Nc3ccc(OC)cc3)S2)cc1 (stereo unspecified), the survival is reported as 87% (inactive).
For COc1cccc(N2CCN(C(=O)c3cc4c(s3)-c3ccccc3OC4)CC2)c1, the survival was 98% (inactive).
For CCCCCNC(=O)C1CCC(Cn2c(=O)c3sccc3n(CC)c2=O)CC1 (stereo unspecified), the survival was 49% (inactive).
Cc1nc2c(cnn2-c2ccccc2)c(=O)n1-c1ccccc1 was tested, and the survival was 73% (inactive).
In the case of CCc1ccccc1NC(=O)Cn1ccn(-c2cc(C)cc(C)c2)c(=O)c1=O, the survival is reported as 67% (inactive).
